PubChem BioAssay (Tox21)
Records with an inconclusive call do not appear. Calls of active or inactive are those of the source. Unless noted, the call rests on the fitted dose curve; in most records, active means well fitted curve in the direction sought with a large enough effect in the repeat runs; inconclusive means weak or mixed curves; inactive means no such curve, though single readings can be large; an effect the other way counts as inactive or inconclusive.

How the values were obtained:
[1] = qHTS assay to identify small molecule antagonists of the glucocorticoid receptor (GR) signaling pathway - cell viability counter screen (AID 720693); further: nearly all actives have a fitted effect of over 55% in size
[2] = qHTS assay for identifying genotoxic compounds that show differential cytotoxicity against isogenic chicken DT40 cell lines with known DNA damage response pathways - wild type cell line (AID 743012); further: nearly all actives have a fitted effect of over 60% in size
Procedure, shortened: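 Cytotoxicity in repair-proficient parental chicken DT40 cells serves as the comparator for Rad54/Ku70- and Rev3-deficient lines. Cells were exposed to compounds for 40 h at 37 C/5% CO2, and ATP-based luminescence (CellTiter-Glo) measured viability.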

[3] = qHTS assay for identifying genotoxic compounds that show differential cytotoxicity against isogenic chicken DT40 cell lines with known DNA damage response pathways - Rev3 mutant cell line (AID 743014); further: nearly all actives have a fitted effect of over 55% in size
[4] = qHTS assay for identifying genotoxic compounds that show differential cytotoxicity against isogenic chicken DT40 cell lines with known DNA damage response pathways - Rad54/Ku70 mutant cell line (AID 743015); further: nearly all actives have a fitted effect of over 60% in size
[5] = qHTS assay to identify small molecule antagonists of the androgen receptor (AR) signaling pathway - cell viability counter screen (AID 743033; further: nearly all actives have a fitted effect of over 45% in size)
[6] = qHTS assay to identify small molecule antagonists of the androgen receptor (AR) signaling pathway using the MDA cell line - cell viability counter screen (AID 743041; further: nearly all actives have a fitted effect of over 45% in size)
Procedure, shortened: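 Cytotoxicity counter screen: MDA-kb2 AR-luc cells, compound + R1881, 16 h, 37C, 0% CO2; CellTiter-Fluor added at 15.5 h, fluorescence read after 30 min.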

[7] = qHTS assay to identify small molecule antagonists of the thyroid receptor (TR) signaling pathway - cell viability counter screen (AID 743064); further: nearly all actives have a fitted effect of over 50% in size
Procedure, shortened: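 GH3.TRE-Luc rat pituitary cells carrying a TRE-luciferase reporter were treated with compound plus 1 nM T3 (final) for 23.5 h at 37 °C. Viability was then read in the same wells by CellTiter-Fluor fluorescence after a further 30 min.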

[8] = qHTS assay to identify small molecule antagonists of the thyroid receptor (TR) signaling pathway (AID 743065); further: series mostly up to about 70 µM; nearly all actives have a fitted effect of over 55% in size
Procedure, shortened: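 GH3.TRE-Luc rat pituitary cells (two TREs driving luciferase) were dosed with compound, then stimulated with 1 nM T3 (final) for 23.5 h at 37 C. ONE-Glo luminescence was the read-out, with CellTiter-Fluor fluorescence as the cytotoxicity counter-screen.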

[9] = test system: thyroid hormone receptor (rat, GH3 cells); experiment: qHTS assay to identify small molecule agonists of the thyroid receptor (TR) signaling pathway (AID 743066; calls by dose curve)
[10] = molecular target: Estrogen receptor (Homo sapiens) (UniProt P03372); experiment: qHTS assay to identify small molecule antagonists of the estrogen receptor alpha (ER-alpha) signaling pathway (AID 743069; active means well fitted curve in the direction sought with a large enough effect in the signal ratio in the repeat runs, not every such curve was filed as active; the % refers to the signal ratio)
Sequence of Estrogen receptor (Homo sapiens) (P03372 whole entry, looked up): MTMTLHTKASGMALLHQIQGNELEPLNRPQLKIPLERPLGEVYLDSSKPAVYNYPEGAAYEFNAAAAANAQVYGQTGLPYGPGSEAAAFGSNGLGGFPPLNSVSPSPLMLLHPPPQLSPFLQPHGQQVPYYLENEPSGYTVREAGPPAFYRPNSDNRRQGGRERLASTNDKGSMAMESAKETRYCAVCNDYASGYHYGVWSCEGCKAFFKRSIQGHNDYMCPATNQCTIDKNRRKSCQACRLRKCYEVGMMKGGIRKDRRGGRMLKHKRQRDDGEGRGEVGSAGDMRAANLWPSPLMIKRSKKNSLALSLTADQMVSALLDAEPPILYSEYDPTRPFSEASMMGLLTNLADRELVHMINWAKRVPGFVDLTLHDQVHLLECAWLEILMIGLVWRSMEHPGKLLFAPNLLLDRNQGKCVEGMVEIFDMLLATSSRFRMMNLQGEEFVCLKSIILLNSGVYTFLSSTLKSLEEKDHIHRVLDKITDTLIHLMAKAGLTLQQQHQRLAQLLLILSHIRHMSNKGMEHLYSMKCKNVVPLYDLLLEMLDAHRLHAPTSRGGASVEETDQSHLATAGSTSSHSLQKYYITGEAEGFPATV
Procedure, shortened: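 Beta-lactamase FRET fluorescence is read after 2 hr at room temperature with LiveBLAzer B/G substrate. Before that, ER-alpha-bla HEK293 cells sit 4 hr after plating, then receive compound plus 17beta-estradiol and incubate 18 hr at 37C.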

[11] = qHTS assay to identify small molecule antagonists of the estrogen receptor alpha (ER-alpha) signaling pathway - cell viability counter screen (AID 743074; calls by dose curve;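 further: HEK293 cells carrying ER-alpha-UAS-bla reporter stimulated with 17beta-estradiol; nearly all actives have a fitted effect of over 45% in size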)
[12] = molecular target: Estrogen receptor (Homo sapiens) (UniProt P03372); experiment: qHTS assay to identify small molecule agonists of the estrogen receptor alpha (ER-alpha) signaling pathway (AID 743075; calls by dose curve)
[13] = molecular target: Estrogen receptor (Homo sapiens) (UniProt P03372); experiment: qHTS assay to identify small molecule agonists of the estrogen receptor alpha (ER-alpha) signaling pathway using the BG1 cell line (AID 743079); further: nearly all actives have a fitted effect of over 20% in size
[14] = qHTS assay to identify small molecule antagonists of the estrogen receptor alpha (ER-alpha) signaling pathway using the BG1 cell line - cell viability counter screen (AID 743081);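 further: compound given together with 17beta-estradiol as the ER stimulus; series mostly up to about 70 µM; nearly all actives have a fitted effect of over 45% in size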
Aromatase (Homo sapiens) = Aromatase (Homo sapiens) (UniProt P11511); experiment: qHTS assay to identify aromatase inhibitors (AID 743083); further: series mostly up to about 70 µM; nearly all actives have a fitted effect of over 55% in size
Sequence of Aromatase (Homo sapiens) (P11511 whole entry, looked up): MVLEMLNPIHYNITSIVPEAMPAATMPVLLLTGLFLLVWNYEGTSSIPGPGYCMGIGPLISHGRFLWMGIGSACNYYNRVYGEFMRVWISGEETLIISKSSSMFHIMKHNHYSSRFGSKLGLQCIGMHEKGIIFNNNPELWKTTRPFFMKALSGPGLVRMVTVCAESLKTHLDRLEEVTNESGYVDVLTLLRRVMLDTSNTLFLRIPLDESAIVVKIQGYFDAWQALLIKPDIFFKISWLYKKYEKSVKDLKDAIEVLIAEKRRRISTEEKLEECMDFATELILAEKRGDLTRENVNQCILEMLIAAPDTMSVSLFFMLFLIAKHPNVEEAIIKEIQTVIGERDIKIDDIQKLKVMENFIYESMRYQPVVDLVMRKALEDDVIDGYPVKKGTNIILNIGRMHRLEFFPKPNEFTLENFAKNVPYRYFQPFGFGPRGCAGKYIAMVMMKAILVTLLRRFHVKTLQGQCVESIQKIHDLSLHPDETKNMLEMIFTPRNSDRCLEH

[15] = qHTS assay to identify small molecule antagonists of the estrogen receptor alpha (ER-alpha) signaling pathway using the BG1 cell line (AID 743080; calls by dose curve; further: series mostly up to about 70 µM; nearly all actives have a fitted effect of over 25% in size)
Procedure, shortened: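 Antagonist mode: compounds in DMSO were pinned onto BG1-Luc-4E2 cells alongside 17beta-estradiol agonist, incubated 21.5 h, and ERE-driven luciferase measured with ONE-Glo. Cytotoxicity was multiplexed using CellTiter-Fluor fluorescence.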

[16] = molecular target: Androgen receptor (Homo sapiens) (UniProt P10275); experiment: qHTS assay to identify small molecule antagonists of the androgen receptor (AR) signaling pathway (AID 743035; active means well fitted inhibition curve with a large enough effect in the signal ratio in the repeat runs, not every such curve was filed as active; the % refers to the signal ratio)
Sequence of Androgen receptor (Homo sapiens) (P10275 whole entry, looked up): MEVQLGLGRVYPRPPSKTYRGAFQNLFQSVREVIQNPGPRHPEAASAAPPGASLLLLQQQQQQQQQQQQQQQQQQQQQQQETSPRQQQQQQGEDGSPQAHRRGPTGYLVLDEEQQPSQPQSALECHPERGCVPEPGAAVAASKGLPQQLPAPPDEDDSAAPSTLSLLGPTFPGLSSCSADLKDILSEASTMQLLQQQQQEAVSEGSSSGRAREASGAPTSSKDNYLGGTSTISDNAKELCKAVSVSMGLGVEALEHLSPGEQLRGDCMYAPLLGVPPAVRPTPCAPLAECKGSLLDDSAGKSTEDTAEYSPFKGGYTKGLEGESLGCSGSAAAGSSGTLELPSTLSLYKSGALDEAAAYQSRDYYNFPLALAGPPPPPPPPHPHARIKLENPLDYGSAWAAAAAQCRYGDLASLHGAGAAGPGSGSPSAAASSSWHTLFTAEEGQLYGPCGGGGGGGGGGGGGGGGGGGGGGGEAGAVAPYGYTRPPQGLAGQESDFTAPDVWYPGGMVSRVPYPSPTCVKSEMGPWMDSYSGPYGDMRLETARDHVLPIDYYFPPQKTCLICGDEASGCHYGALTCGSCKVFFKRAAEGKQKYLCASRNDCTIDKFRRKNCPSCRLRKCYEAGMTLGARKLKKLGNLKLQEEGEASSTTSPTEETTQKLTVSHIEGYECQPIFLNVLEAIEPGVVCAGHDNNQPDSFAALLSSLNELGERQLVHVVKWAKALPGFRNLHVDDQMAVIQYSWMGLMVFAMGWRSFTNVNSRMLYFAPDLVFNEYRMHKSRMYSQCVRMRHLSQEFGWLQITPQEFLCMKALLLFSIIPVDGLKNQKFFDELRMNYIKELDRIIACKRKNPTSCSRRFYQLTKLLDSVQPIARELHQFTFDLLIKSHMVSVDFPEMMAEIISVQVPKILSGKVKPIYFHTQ
Procedure, shortened: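 Steps: seed AR-UAS-bla GripTite HEK293 cells, incubate 4 h at 37C; pin in test compound, then add agonist R1881; incubate 16 h at 37C; add LiveBLAzer B/G FRET substrate, 2 h at room temperature; read fluorescence.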

[17] = molecular target: Androgen receptor (Homo sapiens) (UniProt P10275); experiment: qHTS assay to identify small molecule agonists of the androgen receptor (AR) signaling pathway (AID 743036; active means well fitted activation curve with a large enough effect in the signal ratio in the repeat runs, with a control signal flat, not every such curve was filed as active; the % refers to the signal ratio)
Procedure, shortened: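 HEK293 cells stably carrying a UAS-driven beta-lactamase reporter (GeneBLAzer AR-UAS-bla-GripTite) were plated at 2,000 cells/well, rested 4 h at 37C, then exposed to compounds in DMSO for 16 h. LiveBLAzer B/G FRET substrate was added for 2 h at room temperature; fluorescence read.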

[18] = molecular target: Androgen receptor (Homo sapiens) (UniProt P10275); experiment: qHTS assay to identify small molecule agonists of the androgen receptor (AR) signaling pathway using the MDA cell line (AID 743040; further: nearly all actives have a fitted effect of over 20% in size)
Procedure, shortened: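 Luciferase read-out, ONE-Glo, 30 min RT. Cells: MDA-kb2 AR-luc, MMTV promoter with AR and GR response elements. Compound exposure 16 h, 37C, 0% CO2, after 5 h pre-incubation. qHTS agonist mode.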

[19] = molecular target: Androgen receptor (Homo sapiens) (UniProt P10275); experiment: qHTS assay to identify small molecule antagonists of the androgen receptor (AR) signaling pathway using the MDA cell line (AID 743042; further: nearly all actives have a fitted effect of over 55% in size)
Procedure, shortened: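 MDA-kb2 breast carcinoma cells carrying MMTV-luciferase (AR/GR responsive) were co-treated with compounds and the agonist R1881 for 16 h at 37C. Inhibition read as ONE-Glo luminescence; CellTiter-Fluor fluorescence measured in parallel for cytotoxicity.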
On the % scale 0 is the no-effect control and ±100 the full control effect.

CCCCCC(=O)OCCc1ccccc1
inactive: outcome [1] | Potency [2] | Potency [3] | Potency [4] | outcome [5] | Potency [6] | Potency [7] | Potency [8] | outcome [9] | Potency [10] | Potency [11] | Potency [12] | Potency [13] | outcome [14] | outcome (Aromatase (Homo sapiens))

C1CCC2(CCCCO2)OC1
inactive: outcome [1] | Potency [2] | Potency [3] | Potency [4] | outcome [5] | Potency [6] | Potency [7] | Potency [8] | outcome [9] | Potency [10] | Potency [11] | Potency [12] | Potency [13] | Potency [15] | outcome [14] | outcome (Aromatase (Homo sapiens))

CCN1C=CN(C)C1C (stereo not given)
inactive: outcome [1] | Potency [2] | Potency [3] | Potency [4] | outcome [5] | Potency [6] | Potency [7] | Potency [8] | outcome [9] | Potency [10] | Potency [11] | Potency [12] | Potency [13] | outcome [14] | outcome (Aromatase (Homo sapiens))

CC1(C)OC[C@@H](COC(=O)CCc2ccc(OC[C@@H](O)CNCCNC(=O)N3CCOCC3)cc2)O1
inactive: outcome [1] | Potency [2] | Potency [3] | Potency [4] | outcome [5] | Potency [16] | outcome [17] | Potency [18] | Potency [6] | outcome [19] | Potency [7] | Potency [8] | outcome [9] | Potency [10] | Potency [11] | Potency [12] | Potency [13] | Potency [15] | outcome [14] | outcome (Aromatase (Homo sapiens))

CCCC(C)C(=O)OCC (stereo not given)
inactive: outcome [1] | Potency [2] | Potency [3] | Potency [4] | outcome [5] | Potency [6] | Potency [7] | Potency [8] | outcome [9] | Potency [10] | Potency [11] | Potency [12] | Potency [13] | Potency [15] | outcome [14] | outcome (Aromatase (Homo sapiens))

O=C(CO)[C@@H](O)[C@H](O)[C@H](O)CO
inactive: outcome [1] | Potency [2] | Potency [3] | Potency [4] | outcome [5] | Potency [6] | Potency [7] | Potency [8] | outcome [9] | Potency [10] | Potency [11] | Potency [12] | Potency [13] | Potency [15] | outcome [14] | outcome (Aromatase (Homo sapiens))

NS(=O)(=O)Cc1noc2ccccc12
inactive: outcome [1] | Potency [2] | Potency [3] | Potency [4] | outcome [5] | Potency [16] | outcome [17] | Potency [18] | Potency [6] | outcome [19] | Potency [7] | Potency [8] | outcome [9] | Potency [11] | outcome [14] | outcome (Aromatase (Homo sapiens))

Cc1cc(C)c(N=Nc2c(O)c(S(=O)(=O)O)cc3cc(S(=O)(=O)O)ccc23)cc1C
inactive: viability change, negative = cytotoxic [1] -0.62% [at 7.04 µM] | activity change, negative = cytotoxicity [2] -7.67% [at 8.52 µM] | activity, negative = cytotoxicity [3] 0.342% [at 8.53 µM] | activity change, negative = cytotoxicity [4] 1.01% [at 8.55 µM] | activity change, negative = cytotoxicity [5] -2% [at 7.04 µM] | viability change, negative = cytotoxic [6] -1.15% [at 8.47 µM] | activity change, negative = cytotoxic [7] -15.7% [at 8.44 µM] | activity, negative = inhibition [8] -3.21% [at 8.44 µM] | activation [9] 0.237% [at 8.08 µM] | activity, negative = inhibition [10] -5.6% [at 6.71 µM] | activity, negative = cytotoxicity [11] -15.7% [at 6.72 µM] | activation [12] -3.26% [at 6.71 µM] | activation [13] 5.28% [at 8.47 µM] | activity change, negative = inhibition [15] -1.62% [at 8.47 µM] | activity change, negative = cytotoxicity [14] -6.97% [at 8.47 µM] | activity, negative = inhibition (Aromatase (Homo sapiens)) -5.99% [at 8.47 µM]
